# From PubChem
# HePTP inhibitor: blocks human HePTP tyrosine phosphatase | 110,000 tested, 0.64% active | AID 521 | P35236 | inhibition, % at 20 µM | recombinant HePTP phosphatase activity, OD absorbance; in the data active means inhibition above about 50%;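 further: plate controls were vehicle for no effect and reference inhibitor for full effect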
# TNAP act DEA: activators of human TNAP at intermediate phosphate acceptor. P05186. purified TNAP, CDP-star luminescence, 100 mM DEA, 30 min; stronger effect = higher value; scale: 0 levamisole-inhibited, 1 vehicle-only enzyme. activation factor at 20 µM. 64,000 tested, under 10 active. AID 813;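 active means activation factor of at least 2 at 20 µM, relative to controls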
# Ecoli WT expand: blocks growth of wild type E. coli BW25113 | AID 710 | OD600 absorbance | growth inhibition, % at 100 µM | 98,000 tested, 0.15% active;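 active means growth inhibition above about 50% at one test dose, limit read from the data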;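 further: growth measured after 20 h incubation at 37 °C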
# PLAP act: activators of human placental alkaline phosphatase; 96,000 tested, 1.2% active; P05187; activation fold at 20 µM; purified PLAP enzyme, luminescent substrate read-out; stronger effect = higher value; in the data active means activation fold above about 2
# Target sequence (P05187 whole entry, looked up): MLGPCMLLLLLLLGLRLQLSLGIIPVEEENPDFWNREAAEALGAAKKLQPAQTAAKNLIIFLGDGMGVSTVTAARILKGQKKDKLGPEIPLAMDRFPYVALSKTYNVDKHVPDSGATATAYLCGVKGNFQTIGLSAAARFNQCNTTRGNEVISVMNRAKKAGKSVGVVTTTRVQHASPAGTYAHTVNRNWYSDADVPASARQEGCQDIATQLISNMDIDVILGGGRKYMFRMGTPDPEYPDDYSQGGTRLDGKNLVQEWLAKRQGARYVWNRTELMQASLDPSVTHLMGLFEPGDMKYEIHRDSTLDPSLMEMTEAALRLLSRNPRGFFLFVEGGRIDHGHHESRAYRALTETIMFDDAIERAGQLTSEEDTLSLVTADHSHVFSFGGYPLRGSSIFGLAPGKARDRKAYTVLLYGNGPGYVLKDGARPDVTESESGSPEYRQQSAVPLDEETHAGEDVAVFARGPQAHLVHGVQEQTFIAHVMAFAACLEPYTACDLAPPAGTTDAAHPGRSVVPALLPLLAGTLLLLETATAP
# An asterisk follows results filed as active; x = not tested or not shown. Hits are enriched below; roughly 1.3% of the tested compounds scored in any of these assays.
SMILES,HePTP inhibitor,TNAP act DEA,Ecoli WT expand,PLAP act
Cc1cccc(NC(=O)CSc2nnc(CSc3nc(C)cc(C)n3)o2)c1,-3,0.9,2,1.1
COC(=O)c1ccc(-c2ccc(/C=C3/SC(NC(C)=O)=NC3=O)o2)cc1,-5,x,x,x
Cc1ccc(-n2c(-c3c(-c4ccccc4)noc3C)n[nH]c2=S)cc1,x,x,4,2.1*
CCn1cc(C(=O)O)c(=O)c2cc(F)c(N3CCN(C(=O)Nc4ccccc4)CC3)cc21,13,0.9,94*,1.2
CC1=CC(C)(C)N2C(=O)C3(N=C(N)NC(Nc4ccccc4)=N3)c3cc(C)cc1c32 (configuration not stated),12,1.1,-1,2.1*
C=CCn1c(NCc2ccccc2)nc2ccccc21,6,0.9,1,1
COc1cccc(/C=C2\C(=O)N(c3cccc(C(=O)O)c3)N=C2C)c1,66*,x,x,x
N=c1n(CCN2CCCC2)c2ccccc2n1CC(O)c1ccco1 (configuration not stated),10,0.9,-2,1.2
CCn1c(C)nc2cc(C(=O)OC(C(F)(F)C(F)F)C(F)(F)C(F)F)ccc21,2,0.9,-3,1.4
C=CCOc1ccc(/C(O)=C2\C(=O)C(=O)N(CCN(C)C)C2c2cccs2)cc1 (configuration not stated),4,1,6,1.2
CC1=NN(c2cccc(C(=O)O)c2)C(=O)/C1=C\c1ccc(-c2ccc(Cl)c(C(=O)O)c2)o1,101*,x,x,x
COc1ccc(/C=C2/SC(=Nc3ccccc3)NC2=O)cc1O,2,x,x,x
Cc1nn(Cc2ccccc2Cl)c(C)c1NC(=O)NC12CC3CC(CC(C3)C1)C2,x,x,-9,2*
COc1ccc(C(O)c2coc3ccc(O)c(CN(C)C)c23)cc1 (configuration not stated),-10,0.9,11,1.1
COc1ccc(CC(=O)Nc2ccc(S(=O)(=O)Nc3nc(C)cc(C)n3)cc2)cc1,-5,x,0,1.4
COc1cccc(-c2nnc(SCC(=O)Nc3ccc(OC)c(OC)c3)n2N)c1,-3,0.9,-10,0.9
Cc1nnc(C)n1/N=C/c1cccn1C,7,0.9,-7,0.9
C[C@H](N)c1nnc(SCC(=O)c2ccc(Cl)cc2)o1,x,x,4,2.9*
CCC(C)c1ccc(NC(=O)c2cccnc2)cc1 (configuration not stated),12,0.8,-2,0.8
O=C(Nc1cc(Cl)cc(Cl)c1)c1ccc(CN2CCc3ccccc3C2)cc1,-9,x,x,x
COc1ccc(CCNC(=O)CN2CCN(c3cccc(Cl)c3)CC2)cc1OC,5,1,-5,1.7
Cc1nc(SCC(=O)c2ccccc2)n[nH]1,-8,0.9,3,2.2*
N=c1n(CCN2CCCCC2)c2ccccc2n1CC(O)COc1ccccc1 (configuration not stated),6,1,10,1.2
CCc1cccc(NC(=O)Cc2ccccc2)c1,102*,x,x,x
N#C/C(=C(/O)CSc1nnc(Cc2cccs2)n1C1CCCCC1)c1nc2ccccc2[nH]1,-2,1,-3,2.7*
SMILES,HePTP inhibitor,TNAP act DEA,Ecoli WT expand,PLAP act
Cc1ccccc1Nc1nc(N)nc(CSCc2c(C)noc2C)n1,-1,0.9,3,1.2
CC1=NN(c2ccccc2)C(=O)C1C=C1C(=O)NC(=S)NC1=O (configuration not stated),54*,x,x,x
O=[N+]([O-])c1cc(C(F)(F)F)ccc1NCCNC(=S)Nc1ccc(Cl)cc1,104*,x,3,0.7
CCCCOc1ccc(C(=O)Nc2ccc(N3CCN(C(C)=O)CC3)cc2)cc1,-2,0.9,-22,0.9
Cc1cccc(N2CCN(CC(=O)Nc3nccs3)CC2)c1C,x,x,17,2.3*
O=C1C(Cl)=CC(=NS(=O)(=O)c2ccccc2)C=C1Cl,87*,x,x,x
O=C(O)c1cc(-c2cccc(Cl)c2)nc2ccccc12,104*,x,x,x
CCN1C(=C2C(=O)c3ccccc3C2=O)C=Cc2ccccc21,-7,0.7,2,0.5
O=C(Nc1nnc(-c2cccs2)o1)c1cccc(C(F)(F)F)c1,4,0.8,57*,2.1*
Cc1cccc(N2C(=O)c3ccc(Oc4ccc([N+](=O)[O-])cc4)cc3C2=O)c1C,1,x,x,x
O=C(N/N=C/c1ccco1)c1cc(-c2ccc3ccccc3c2)n[nH]1,-2,x,-22,2.7*
O=[N+]([O-])c1cccc(S(=O)(=O)NCc2ccncc2)c1,103*,x,x,x
COc1ccc(CCNC(=O)C2CCN(S(=O)(=O)c3ccc(OC)c(OC)c3)CC2)cc1,x,x,-7,1.2
CCOc1ncccc1C(=O)NCC1COc2ccccc2O1 (configuration not stated),8,0.9,-1,1.8
O=C(N/N=C/c1ccc(F)cc1)c1cc(-c2ccc3ccccc3c2)n[nH]1,-1,x,x,x
Cc1ccc(OCc2nc(-c3ccccn3)no2)cc1,x,x,14,0.9
Cn1c(NC(=O)c2cccnc2)nc2ccccc21,7,1,-1,2*
COc1ccc(OCC(=O)NNC(=O)c2ccccn2)cc1,x,x,35,2.5*
COC(=O)CSc1nc2ccc(C)cc2[nH]1,x,x,-1,1.1
O=C(Nc1ccc(Cc2ccncc2)cc1)C1CCC(N2C(=O)C3CC=CCC3C2=O)CC1 (configuration not stated),x,x,-5,1.1
COc1ccc(C(=O)Nc2ccc(Cl)c(-c3nc4ccccc4s3)c2)cc1[N+](=O)[O-],65*,x,x,x
COc1cccc(N2CCN(CC(=O)NCc3cccs3)CC2)c1,10,0.9,3,1.3
Clc1ccc(OCCCNCc2ccccc2)c(Br)c1,x,x,68*,1.5
Cc1onc(-c2ccccc2)c1C(=O)N1CCN(c2ccc(Cl)cc2)CC1,104*,x,x,x
CCCc1cc(=O)[nH]c(-n2[nH]c3c(c2=O)CCCC3)n1,x,x,1,2.3*
SMILES,HePTP inhibitor,TNAP act DEA,Ecoli WT expand,PLAP act
O=C(O)CC(C(=O)OC1CCCCC1)N1CCOCC1 (configuration not stated),13,1,2,0.9
O=C(O/N=C1\CCCc2ccccc21)c1cccc(Cl)c1,x,x,-25,0.8
Cn1c(=O)cc(-c2ccccc2)c2ccccc21,3,0.8,4,0.9
N=c1n(CCN2CCCCC2)c2ccccc2n1CC(O)c1cccc(Br)c1 (configuration not stated),-10,1,18,2*
Cc1cccc(-n2c(CCn3nc(C)c([N+](=O)[O-])c3C)n[nH]c2=S)c1,x,x,-1,2.1*
O=C(c1ccc(Cl)cc1)N1CCN(c2ccc([N+](=O)[O-])c3ncccc23)CC1,6,x,x,x
CC(=O)c1ccc(NC2=NC(C)(C)Cc3ccccc32)cc1,3,x,x,x
COc1ccc(-c2nc3ccccc3c(C(=O)Nc3ccc(C)cc3)c2C)cc1,104*,x,x,x
Cc1[nH]c2ccc(-c3nnc(SCC(=O)NCc4ccco4)n3Cc3ccccc3)cc2c1C,8,0.9,0,2.1*
